Holding throughout (experiment): NCI-60 one-dose screen, 48 h (100 = growth as untreated, 0 = no growth, -100 = all killed)
Common to all, as to details: 10 µM unless noted

Assay [1] relates to SK-MEL-2 melanoma.
The test system of assay [2] is EKVX NSCLC.
The test system of assay [3] is SN12C renal.
Assay [4] has as its system UO-31 renal.
The subject of assay [5] is TK-10 renal.
Assay [6] deals with ACHN renal.
Assay [7] has as its system CAKI-1 renal.
The test system of assay [8] is A498 renal.
Assay [9] has as its system CCRF-CEM leukemia.
Assay [10] relates to MOLT-4 leukemia.

SMILES strings stand for the structures. About 83,000 compounds went through this panel and 20% of them were active in at least one assay; those are over-represented in the sample as a whole.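 In brief: 96-well plates, 48 h treatment, single concentration, percent growth endpoint.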 A number with no mark means an inactive call. Calls of active or inactive are those of the source. How the source made its calls: active means growth percent below 10; inactive means the rest.

Take `O=C(CSc1nc(-c2ccccc2)[nH]c1S(=O)(=O)c1ccccc1)NC1CC1`: the growth is 102% in assay [1]; 65.1% in assay [2]; 96.5% in assay [3]; 89.2% in [4]; 87.2% in assay [5]; 104% in assay [6]. Moreover, the growth was 99.2% in [7], 72.9% in assay [8], 93.4% in [9] and 93.8% in assay [10].

Turning to `COc1ccc2[nH]cc(-c3nc(-c4cn(C)c5c(Cl)nccc45)cs3)c2c1`, the growth in [1] is 50.9%; in [2], 73.7%; in assay [3] it was 62.5%; in assay [4], 36.6%; in assay [5], 71.1%; in [6], 22.6%. For the same compound, the growth is 60.2% in [7], 16% in [8], 22.1% in [9] and 36.2% in assay [10].

On to `O=CC1(C2(C=O)c3ccccc3-c3ccccc32)c2ccccc2-c2ccccc21`, for which the growth in assay [1] was -44.4% (active); in assay [2], -78.4% (active); in assay [3] it was -29.1% (active); in assay [4] it was -89.3% (active); in assay [5], -79.9% (active); in assay [6] it was -79% (active). In addition, the growth in [7] is -78.2% (active); in assay [8] it was -84.1% (active); in assay [9], -5.1% (active); in assay [10], -47.4% (active).

`CN1CCN(Cc2ccc(NC(=O)c3cncc(C#Cc4cnc(N)c5ccccc45)c3)cc2C(F)(F)F)CC1`: the growth in [1] was -81.6% (active); in [2], -96.3% (active); in [3], -90.7% (active); in assay [4] it was -89.7% (active); in [5] it was -90% (active); in assay [6], -100% (active). The growth in assay [7] was -92.1% (active); in assay [8], -87% (active); in assay [9] it was -6.38% (active); in assay [10] it was 2.94% (active).

As for `O=C(NCc1ccccc1)Nc1ccccc1CNc1nc(Nc2ccc(OCCN3CCCC3)cc2)ncc1Cl`, the growth in assay [1] is 108%; in [2] it was 99.2%; in [3], 101%; in assay [4] it was 71.7%; in [5], 110%; in assay [6], 92.3%. The growth in assay [7] was 106%; in assay [8], 77.2%; in [9] it was 20%; in assay [10] it was 74.1%.

For `O=Cc1ccc([N+](=O)[O-])s1`, the growth was 107% in assay [1]; 114% in assay [2]; 84.1% in assay [3]; 89.8% in assay [4]; 112% in assay [5]; 90.8% in assay [6]. The growth in assay [7] is 100%; in assay [8], 94.5%; in assay [9] it was 88.2%; in assay [10], 88.3%.

`Nc1c(C(=O)Nc2ccncc2)sc2nc3c(cc12)CCCCCC3`: the growth in assay [1] is 94.2%; in [2], 89.2%; in assay [3], 86.4%; in assay [4] it was 78.4%; in assay [5], 90.2%; in assay [6], 108%. The growth in assay [7] was 98%; in assay [8], 54.8%; in [9], 68.1%; in assay [10], 70.3%.

With `S=C1CCSC(=S)N1CCCN1C(=S)CCSC1=S`, the growth in assay [1] was 96.1%; in assay [2], 101%; in assay [3], 75.6%; in assay [4] it was 45.1%; in assay [5], 66%; in [6], 44.4%. Besides, the growth is 58.9% in assay [7], 102% in assay [8], 16.7% in [9] and 30.1% in assay [10].

As to `O=C1N(Cc2ccccc2Cl)c2ccccc2C12NN=C(c1cccc(Cl)c1)S2` (stereo not given), the growth in [1] was -23.1% (active); in assay [2] it was -31% (active); in [3] it was -19.8% (active); in assay [4], -58.3% (active); in assay [5] it was -3.68% (active); in assay [6], -47.1% (active). The growth in [7] was -30.7% (active); in assay [8] it was -85.9% (active); in [9], 1.03% (active); in [10], -18% (active).

Turning to `O=C(CCC(=O)N/N=C/c1ccccc1O)N/N=C/c1ccccc1O`, the growth in [1] was 69.7%; in assay [2], 41.1%; in assay [3], 70.2%; in assay [4] it was 17.4%; in assay [5], 44%; in assay [6], 18.7%. Moreover, the growth is 27.7% in [7], 80% in [8], 25% in assay [9] and 18.1% in assay [10].

Take `Oc1c(Cl)cc(Cl)c2ccc(Cn3cc(-c4ccc(C(F)(F)F)cc4)nn3)nc12`: the growth is 95.4% in [1]; 81% in assay [2]; 76.9% in assay [3]; 68.5% in [4]; 97.3% in assay [5]; 36.7% in assay [6]. Also, the growth is 21% in assay [7], 83.7% in [8], 6.1% (active) in assay [9] and -8.16% (active) in [10].

Take `CC(=O)OC[C@]12CCC(C)(C)C[C@H]1[C@@]1(O)[C@H](O)C[C@@H]3[C@@]4(C)CCCNC(C)(C)[C@@H]4CC[C@@]3(C)[C@]1(C)CC2`: the growth was 112% in assay [1]; 101% in assay [2]; 99.5% in [3]; 85.8% in assay [4]; 103% in [5]; 109% in assay [6]. Moreover, the growth in [7] is 106%; in assay [8] it was 86.5%; in assay [9] it was 102%; in assay [10], 104%.

As for `C[C@H](NC(=O)[C@@H](C)N)[C@H](Oc1ccc2c(cnn2-c2ccc(F)cc2)c1)c1ccc2c(c1)OCCO2`, the growth in assay [1] was 65.8%; in [2] it was 43.5%; in [3], 42.6%; in assay [4], 18.5%; in assay [5], 70.5%; in assay [6] it was 59%. For the same compound, the growth in assay [7] was 20.4%; in assay [8] it was 91.2%; in assay [9] it was 15.5%; in assay [10], 8.43% (active).

Take `Cc1ccc(-c2nc3nc(-c4ccc(F)cc4)nc(N4CCNCC4)c3o2)cc1`: the growth in [1] was 102%; in [2], 127%; in assay [3], -48.7% (active); in assay [4] it was 76.7%; in [5], -35.8% (active); in [6], -95.5% (active). In addition, the growth was 1.35% (active) in assay [7], 79.5% in [8], -71% (active) in [9] and -64.6% (active) in [10].

For `COc1ccc2nc(NC(=O)CSc3nnc4n3S(=O)(=O)c3ccccc3N4C)sc2c1`, the growth is 50.6% in assay [1]; 106% in [2]; 99.5% in assay [3]; -72.5% (active) in [4]; 140% in assay [5]; 100% in assay [6]. Further, the growth in assay [7] is 98.3%; in [8] it was 121%; in assay [9], 4.33% (active); in [10], 71.5%.

In the case of `N#Cc1nc(-c2ccccc2)oc1S(=O)(=O)N1CCOCC1`, the growth in [1] is 90.2%; in assay [2], 106%; in assay [3], 74.1%; in [4], 82.9%; in assay [5], 94.5%; in [6] it was -97.7% (active). The growth in assay [7] was 66.9%; in assay [8], 89.7%; in assay [9], -20.9% (active); in assay [10] it was -16% (active).

Turning to `CCCCCCCCCCCCCCCCCCOc1ccccc1CC(=O)OCC[N+]1(C)CCCC1`, the growth was 65.6% in assay [1]; 53.8% in assay [2]; 12.7% in assay [3]; 62.8% in assay [4]; 45.2% in [5]; 78.9% in [6]. Moreover, the growth in assay [7] was 30.9%; in [8] it was 60.7%; in assay [9], 19.8%; in assay [10], 18.1%.

For the compound `COc1cc2oc(-c3cccc(NC(=O)c4cccc(Br)c4)c3)cc(=O)c2c(OC)c1OC`, the growth was 54% in assay [1]; 61.3% in [2]; 54.2% in assay [3]; 36.8% in [4]; 65.5% in [5]; 44.1% in [6]. The growth in assay [7] is 51.4%; in assay [8] it was 46.6%; in [9], 30.3%; in [10], 41.7%.

As for `Oc1c(Cl)cc(Cl)cc1/C=N/Nc1nnc(N/N=C/c2cc(Cl)cc(Cl)c2O)c2ccccc12`, the growth in assay [1] was 51.2%; in assay [2], 10.2%; in assay [3] it was 20%; in assay [4], 0.684% (active); in assay [5] it was 37.8%; in assay [6] it was 7.55% (active). Besides, the growth was -34.7% (active) in assay [7], -2.98% (active) in [8], 14% in assay [9] and 5.23% (active) in assay [10].

Regarding `N#Cc1cccc(F)c1`, the growth in assay [1] was 103%; in assay [2], 113%; in assay [3], 99.2%; in assay [4], 84.9%; in [5], 106%; in [6] it was 95.6%. The growth in [7] is 94.6%; in [8] it was 129%; in [9], 104%; in assay [10], 107%.

Consider `O=C1c2c(c3c4ccc(Br)cc4oc3c3[nH]c4ccccc4c23)C(=O)N1O`, for which the growth is 20% in assay [1]; 66.6% in [2]; 14.5% in assay [3]; 13.8% in [4]; 121% in assay [5]; 22.8% in [6]. Besides, the growth in [7] is 29%; in assay [8], 13.1%; in [9], 11.4%; in assay [10], 11.2%.

`Cc1cc(Cl)ccc1NC(=O)c1cc2ccccc2cc1O`: the growth in [1] is -2.55% (active); in assay [2], 44.2%; in assay [3] it was 3.74% (active); in assay [4], -2.52% (active); in [5], -0.787% (active); in assay [6], 8.67% (active). Further, the growth in assay [7] is -5.76% (active); in assay [8], -12.8% (active); in [9], 8.07% (active); in assay [10] it was 17.7%.

Turning to `CN(C)CCCC1(c2ccc(F)cc2)OCc2cc(-c3cncc4ccccc34)ccc21` (stereo not given), the growth in assay [1] was 58.7%; in assay [2] it was 76.2%; in assay [3] it was 43.1%; in [4], 29.9%; in [5], 83.1%; in [6], 36.9%. In addition, the growth in assay [7] was 28.2%; in assay [8] it was 34.1%; in [9] it was 26.9%; in assay [10], 14.6%.

As for `O=C1c2cccc(NCCN=Cc3cc(O)ccc3O)c2C(=O)c2c(NCCN=Cc3cc(O)ccc3O)cccc21`, the growth in assay [1] is 20.9%; in [2], 3.36% (active); in assay [3] it was -24.7% (active); in assay [4] it was -18% (active); in assay [5], -12.1% (active); in assay [6] it was 0.31% (active). The growth in [7] was -37.1% (active); in [8], -48.6% (active); in assay [9], -58.7% (active); in [10], -53.1% (active).

Take `COc1cc(N2C(=O)[C@H](O)C2c2ccc(SC)cc2)cc(OC)c1OC` (stereo not given in full): the growth was 16.6% in assay [1]; 36.7% in assay [2]; 28.7% in assay [3]; 43.5% in assay [4]; 40.7% in [5]; 31.8% in assay [6]. Also, the growth was 23.6% in assay [7], -1.79% (active) in [8], 3.99% (active) in assay [9] and 4.67% (active) in [10].

For the compound `CCCCNc1ccc(C#N)c(OCCN(CC)CC)c1`, the growth in assay [1] was 105%; in assay [2], 98.7%; in [3], 105%; in [4] it was 84.6%; in assay [5], 108%; in assay [6], 101%. Besides, the growth in assay [7] was 98.6%; in assay [8] it was 117%; in assay [9], 94.8%; in assay [10], 88.2%.

As for `Fc1cc2c(cc1Cl)N(c1ncnc3ccc(-c4cnc5[nH]ncc5c4)cc13)CC2`, the growth was 91.4% in assay [1]; 41.9% in assay [2]; 47.6% in assay [3]; 21.8% in assay [4]; 54.6% in [5]; 30.9% in assay [6]. Besides, the growth is 38.7% in [7], -6.52% (active) in assay [8], 71.1% in assay [9] and 60.1% in assay [10].

Source of the values: PubChem BioAssay (NCI).
